Rows were chosen to be rich in hits. Some 3.2% of all compounds tested hit in one or more screens of this group.
Vaccinia mCherry: inhibitors of vaccinia virus infection (mCherry reporter signal) | Potency, µM (doses to about 36.5 µM), for the others: at the top dose activity change, negative = inhibition, actives largely listed as inhibitors | 310,000 compounds, 0.63% hits | Vaccinia virus mCherry reporter infection, fluorescence | AID 720579; calls by dose curve; tested in A549 cells; also: nearly all actives have a fitted effect of over 35% in size
Lassa entry inh: blocks Lassa virus binding to or entry into cells; Lassa virus pseudotype entry inhibition, cell reporter; Potency, µM (series often up to 37.9 µM), inactives show at the highest dose activity change, negative = inhibition, most hits filed as inhibitors; 300,000 compounds, 1.2% hits; calls by dose curve; tested in HEK293 cells; also: nearly all actives have a fitted effect of over 50% in size
VACV Venus inh: inhibitors of vaccinia virus (Venus reporter) | Vaccinia virus Venus reporter expression, fluorescence | Potency, µM (doses to about 36.5 µM), for the others: at the highest dose activity change, negative = inhibition, most hits filed as inhibitors | 330,000 compounds, 0.46% hits | AID 720580; calls by dose curve; tested in A549 cells; also: nearly all actives have a fitted effect of over 30% in size
FMDV antiviral: foot and mouth disease virus antiviral activity | 410,000 compounds, 1.2% hits | FMDV antiviral cell-based qHTS | Potency, µM (top dose mostly 57.9 µM), for the others: at the highest dose activity change, negative = inhibition, hits mostly inhibitors | AID 1159524; calls by dose curve; tested in HEK293T cells; also: read-out not given here; nearly all actives have a fitted effect of over 45% in size
Marburg entry inh: Marburg virus entry inhibition | Marburg virus pseudotyped entry inhibition, cell reporter | Potency, µM (doses to about 37.8 µM), for the others: at the top dose activity change, negative = inhibition, actives largely listed as inhibitors | 300,000 compounds, 1.8% hits | AID 540276; calls by dose curve; tested in HEK293 cells
* marks the source's active call; other numbers are inactive results; i = inactive; ? = inconclusive; . = not tested or not shown; [ ] = dose if it differs, or a comment. % is scaled to controls: 0 for no effect and ±100 for the full control effect; potency is read from the fitted curve at half-maximal effect.

SMILES	Vaccinia mCherry	Lassa entry inh	VACV Venus inh	FMDV antiviral	Marburg entry inh
COc1ccc(CCN2C(=O)c3[nH]nc(-c4ccccc4O)c3C2c2cccc(OC)c2)cc1 (stereo not given)	?	?	?	-12.0%	12.6µM*
CCOC(=O)C1CCCN(Cc2nc(N)nc(Nc3ccc(OC)cc3)n2)C1 (stereo not given)	.	-19.6%	.	?	-15.7%
Cc1ccc(S(=O)(=O)Nc2ccc3c4c(cccc24)CC3)c(C)c1	?	-21.9%	-29.2%	30.8%	?
O=C(c1ccnc(-n2cnnn2)c1)N1CCOc2ccc(C(O)CCc3ccccc3)cc2C1 (stereo not given)	-8.3%	.	-1.1%	14.9%	.
Cc1ccc(NC(=O)c2ccc3c(c2)OCCO3)cc1	.	4.47µM*	-20.4%	0.0%	12.6µM*
CC(C)(C)c1ccc(S(=O)(=O)/C=C\C#N)cc1	.	.	.	39.8µM*	2.51µM*
O=C(Nc1ccc(N2CCOCC2)c(S(=O)(=O)Nc2ccccc2Cl)c1)c1ccccc1	.	.	.	44.3%	.
CCCc1nc2ccccc2c(C(=O)OC(C)C(=O)NCc2ccc3c(c2)OCO3)c1CC (stereo not given)	?	-21.4%	10µM*	?	?
COC(=O)NC(CC(C)=O)c1ccccc1 (stereo not given)	.	.	.	.	10.8%
CC(=O)Nc1ccc(S(=O)(=O)NC2CC(=O)N(c3ccc(C)cc3)C2)cc1 (stereo not given)	i	-20.8%	-11.1%	-13.4%	0.0%[46.1 µM]
O=C(Cn1cnc2ccccc21)Nc1ccc(SC(F)F)cc1	-7.1%	-16.3%[46.1 µM]	-22.7%	?	3.16µM*
COC(=O)[C@@H]1CC[C@H](C)[C@@H](c2ccc(C)cc2)N1C(=O)c1ccc(C=NOC[C@@H](O)COCc2ccco2)cc1	.	15.4%[14.3 µM]	.	.	?
CCCCn1nc(CC(=O)NCCN(CC)CC)c2ccccc2c1=O	13.9%	5.2%[46.1 µM]	0.0%	-8.4%	0.6%[46.1 µM]
O=C(c1ccc(COc2ccc(Cl)cc2)o1)N1CCN(Cc2ccc3c(c2)OCO3)CC1	-21.6%	?	-18.5%	.	-21.5%
CCOC(=O)C1CCCN(C(=O)c2cnn(-c3ncc4c(n3)-c3ccccc3CCC4)c2C2CC2)C1 (stereo not given)	-2.2%	.	0.2%	44.5%	.
C=C1C(=O)[C@]23C[C@H]1CCC2[C@@]1(C)C(C[C@@H]3O)[C@](C)(C(=O)OC)CC[C@@H]1OC(C)=O (stereo not given in full)	3.16µM*	.	1.78µM*	8.91µM*	.
COc1ccc(-n2nc3c(N4CCC(C(=O)NCCc5ccccc5)CC4)nnc(C)c3c2C)cc1	?	-5.4%[46.1 µM]	?	-23.2%	.
Cc1cc(C(=O)COc2ccc(F)cc2Br)c(C)n1C1CC1	-19.0%	-10.3%	-13.7%	3.1%	-14.8%
COc1cccc(/C=N/Nc2nccnc2Cl)c1O	1.26µM*	2.06µM*	?	12.6µM*	1.64µM*
COC(=O)c1c(C)oc2ccc(N(C(=O)c3ccncc3)S(=O)(=O)c3ccc(OC)cc3)cc12	-29.5%[7.34 µM]	-27.2%[46.1 µM]	-27.4%[7.34 µM]	-22.3%	?
CN(C)c1ccc(/C=C/C=C2/C(=O)NC(=O)N(c3ccccc3)C2=O)cc1	7.1%	?	-5.7%	20µM*	?
O=C(OCCN1C(=O)c2cccc3c(N4CCOCC4)ccc(c23)C1=O)c1cccc(Cl)c1	-12.2%	?	-18.8%	?	?
CN1\C(=C/C=C/C=C/C=[N+](C)C)C(C)(C)c2ccccc21	.	?	.	15.8µM*	?
CCc1nc(N)nc(N)c1-c1ccc(N(C)Cc2ccccc2)c([N+](=O)[O-])c1	?	?	1µM*	22.4µM*	0.891µM*
Cc1ccc(C)c(OCC(O)CN2CCN(CCN3C(=O)c4cccc5cccc(c45)C3=O)CC2)c1 (stereo not given)	?	?	?	25.1µM*	?
SMILES	Vaccinia mCherry	Lassa entry inh	VACV Venus inh	FMDV antiviral	Marburg entry inh
COc1cc(=O)n2c(c1C(=O)N(C)Cc1nccs1)CCN(Cc1cc3ccccc3s1)CC2	-4.1%	.	0.0%	-10.7%	.
Nc1c(C(=O)Nc2cccc(F)c2)nnn1-c1ccc2c(c1)OCCO2	-17.1%	3.98µM*	-12.9%	-18.3%	?
COc1ccccc1NC(=O)N1CCC(NC(=O)C(Cc2ccccc2F)NC(C)=O)CC1 (stereo not given)	-15.9%	12.2%[46.1 µM]	-16.4%	-5.7%	4.5%[46.1 µM]
Cc1cc(C)c(S(=O)(=O)OC[C@H]2C=CC[C@@H](CCC[C@H]3O[C@H](C(=O)OC(C)C)CC[C@@H]3C)O2)c(C)c1	.	.	.	.	-13.9%[14.2 µM]
COc1cc2c(NC3CCN(C(C)C)CC3)nc(N3CCCN(C)CC3)nc2cc1OCCCN(C)C	?	.	0.251µM*	.	.
CC(C)C[C@H]1COc2cc(Br)ccc2S(=O)(=O)N1	-3.4%	1.2%[46.1 µM]	-16.0%	-28.1%	.
COc1ccc(NC(=O)c2c(C)oc3ccc(O)c(CN4CCN(Cc5ccccc5)CC4)c23)cc1Cl	-10.9%	7.94µM*	-24.9%	-18.6%	?
CCc1cc(=O)oc2cc3occ(-c4ccc(OC)c(F)c4)c3cc12	?	5.01µM*	-21.3%	?	?
CCn1c(N)[n+](CC(=O)Nc2ccc(SC(F)F)cc2)c2ccccc21	?	?	-23.8%	-7.3%	4.47µM*
COc1ccccc1N=c1scc(-c2ccc3c(c2)NC(=O)CO3)n1CC1CCCO1 (stereo not given)	.	?	-29.1%	35.5µM*	?

Screening data (PubChem BioAssay)
